Test results from the supplement of paper PMC11732987, “Enantioselective OTUD7B fragment discovery through chemoproteomics screening and high-throughput optimisation” (Communications Chemistry, 2025).

What was measured:
Experiment in all cases: log2 ratio of Biotin-Ahx-Ub-VS probe labelling (fragment/DMSO); higher = less target engagement (more negative = stronger competition), active = hit call of the paper (q ≤ 0.05, log2 ratio ≤ -1)
Settings in all cases: compound concentration: 200 uM; treatment time: 3 h
OTUD6B = target: T1, OTUD6B (UniProt Q8N6M0)
T1 sequence (whole entry): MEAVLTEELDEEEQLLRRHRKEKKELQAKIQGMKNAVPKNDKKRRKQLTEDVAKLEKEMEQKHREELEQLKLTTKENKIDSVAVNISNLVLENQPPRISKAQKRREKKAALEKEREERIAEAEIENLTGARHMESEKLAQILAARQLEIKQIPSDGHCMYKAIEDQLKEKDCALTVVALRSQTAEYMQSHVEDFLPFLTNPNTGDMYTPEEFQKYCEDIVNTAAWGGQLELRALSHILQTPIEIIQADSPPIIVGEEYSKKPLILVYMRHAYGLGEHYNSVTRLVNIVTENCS
Procedure, shortened: (§1)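 Lysate from HEK293T cells, 495 µg per sample in Tris/CHAPS/IGEPAL buffer with protease inhibitors, was treated for 3 h in triplicate with fragment at 200 µM or vehicle. Biotin-Ahx-Ub-VS was next added at 0.5 µM final for 1 h. The labelled DUBs were enriched with NeutrAvidin, digested with LysC and trypsin, and run by diaPASEF LC-MS/MS, with values given as average log2 fragment/vehicle ratios by unpaired t-test on global-median-normalised Spectronaut quantities of proteins with ≥2 unique peptides.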

OTUD7B = target: T2, OTUD7B (UniProt Q6GQQ9)
T2 sequence (whole entry): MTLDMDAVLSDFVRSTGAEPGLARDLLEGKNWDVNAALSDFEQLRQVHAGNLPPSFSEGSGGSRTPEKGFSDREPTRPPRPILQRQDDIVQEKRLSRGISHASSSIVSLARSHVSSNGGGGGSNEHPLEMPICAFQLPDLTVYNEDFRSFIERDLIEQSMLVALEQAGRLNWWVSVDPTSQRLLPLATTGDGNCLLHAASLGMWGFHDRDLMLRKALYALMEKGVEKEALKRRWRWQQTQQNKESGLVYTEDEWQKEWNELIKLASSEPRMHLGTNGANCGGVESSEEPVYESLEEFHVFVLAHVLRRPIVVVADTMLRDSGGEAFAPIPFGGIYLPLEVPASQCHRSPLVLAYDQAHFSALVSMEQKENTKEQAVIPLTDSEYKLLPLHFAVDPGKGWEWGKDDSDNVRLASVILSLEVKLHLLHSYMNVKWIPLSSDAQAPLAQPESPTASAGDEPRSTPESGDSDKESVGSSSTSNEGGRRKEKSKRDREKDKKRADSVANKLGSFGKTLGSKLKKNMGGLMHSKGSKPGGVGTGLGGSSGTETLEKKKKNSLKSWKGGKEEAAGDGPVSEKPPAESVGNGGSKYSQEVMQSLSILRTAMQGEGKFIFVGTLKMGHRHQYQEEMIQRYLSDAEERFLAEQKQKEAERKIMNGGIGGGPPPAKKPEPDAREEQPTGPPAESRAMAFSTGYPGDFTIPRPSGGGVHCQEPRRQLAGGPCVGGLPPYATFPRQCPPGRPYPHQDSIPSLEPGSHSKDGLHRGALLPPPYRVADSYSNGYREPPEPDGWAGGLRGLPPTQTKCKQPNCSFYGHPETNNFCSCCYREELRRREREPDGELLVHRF
Procedure, shortened: as §1

PRPF8 = PRPF8 (UniProt Q6P2Q9)
Procedure, shortened: as §1

PSMD7 = target: T3, PSMD7 (UniProt P51665)
T3 sequence (whole entry): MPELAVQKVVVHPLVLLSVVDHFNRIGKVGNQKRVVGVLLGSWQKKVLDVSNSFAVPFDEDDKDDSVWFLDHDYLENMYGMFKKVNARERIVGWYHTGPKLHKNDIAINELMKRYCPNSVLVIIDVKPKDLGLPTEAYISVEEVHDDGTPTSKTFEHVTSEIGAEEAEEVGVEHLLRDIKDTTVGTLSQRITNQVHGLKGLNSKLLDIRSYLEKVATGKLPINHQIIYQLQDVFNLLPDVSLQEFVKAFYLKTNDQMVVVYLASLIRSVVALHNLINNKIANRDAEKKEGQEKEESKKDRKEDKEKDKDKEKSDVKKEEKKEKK
Procedure, shortened: as §1

UCHL1 = UCHL1 (UniProt P09936)
Chain of UCHL1 (P09936 whole entry, looked up): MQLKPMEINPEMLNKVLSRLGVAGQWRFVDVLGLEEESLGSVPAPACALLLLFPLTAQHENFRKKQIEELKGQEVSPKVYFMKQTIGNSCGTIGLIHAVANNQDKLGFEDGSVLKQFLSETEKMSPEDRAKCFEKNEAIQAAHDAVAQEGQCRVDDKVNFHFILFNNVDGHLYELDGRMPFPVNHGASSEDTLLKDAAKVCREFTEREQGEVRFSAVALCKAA
Procedure, shortened: as §1

UCHL3 = target: T4, UCHL3 (UniProt P15374)
T4 sequence (whole entry): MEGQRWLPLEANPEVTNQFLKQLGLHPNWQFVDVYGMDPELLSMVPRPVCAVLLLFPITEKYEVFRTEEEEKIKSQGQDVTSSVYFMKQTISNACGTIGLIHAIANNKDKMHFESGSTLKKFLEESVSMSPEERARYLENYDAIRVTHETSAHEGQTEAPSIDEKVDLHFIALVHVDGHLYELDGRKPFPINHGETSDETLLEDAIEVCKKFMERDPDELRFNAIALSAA
Procedure, shortened: as §1

UCHL5 = target: T5, UCHL5 (UniProt Q9Y5K5)
T5 sequence (whole entry): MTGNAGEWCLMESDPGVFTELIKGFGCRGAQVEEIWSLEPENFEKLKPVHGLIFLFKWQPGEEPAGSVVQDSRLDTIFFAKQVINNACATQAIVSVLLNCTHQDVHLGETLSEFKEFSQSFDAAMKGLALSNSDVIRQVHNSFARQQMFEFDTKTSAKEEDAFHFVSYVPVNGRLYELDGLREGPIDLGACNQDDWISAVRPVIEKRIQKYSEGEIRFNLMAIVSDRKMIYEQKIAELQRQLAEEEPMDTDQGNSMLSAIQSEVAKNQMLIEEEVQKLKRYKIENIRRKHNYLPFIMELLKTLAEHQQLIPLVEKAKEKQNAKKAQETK
Procedure, shortened: as §1

USP10 = USP10 (UniProt Q14694)
Chain of USP10 (Q14694 whole entry): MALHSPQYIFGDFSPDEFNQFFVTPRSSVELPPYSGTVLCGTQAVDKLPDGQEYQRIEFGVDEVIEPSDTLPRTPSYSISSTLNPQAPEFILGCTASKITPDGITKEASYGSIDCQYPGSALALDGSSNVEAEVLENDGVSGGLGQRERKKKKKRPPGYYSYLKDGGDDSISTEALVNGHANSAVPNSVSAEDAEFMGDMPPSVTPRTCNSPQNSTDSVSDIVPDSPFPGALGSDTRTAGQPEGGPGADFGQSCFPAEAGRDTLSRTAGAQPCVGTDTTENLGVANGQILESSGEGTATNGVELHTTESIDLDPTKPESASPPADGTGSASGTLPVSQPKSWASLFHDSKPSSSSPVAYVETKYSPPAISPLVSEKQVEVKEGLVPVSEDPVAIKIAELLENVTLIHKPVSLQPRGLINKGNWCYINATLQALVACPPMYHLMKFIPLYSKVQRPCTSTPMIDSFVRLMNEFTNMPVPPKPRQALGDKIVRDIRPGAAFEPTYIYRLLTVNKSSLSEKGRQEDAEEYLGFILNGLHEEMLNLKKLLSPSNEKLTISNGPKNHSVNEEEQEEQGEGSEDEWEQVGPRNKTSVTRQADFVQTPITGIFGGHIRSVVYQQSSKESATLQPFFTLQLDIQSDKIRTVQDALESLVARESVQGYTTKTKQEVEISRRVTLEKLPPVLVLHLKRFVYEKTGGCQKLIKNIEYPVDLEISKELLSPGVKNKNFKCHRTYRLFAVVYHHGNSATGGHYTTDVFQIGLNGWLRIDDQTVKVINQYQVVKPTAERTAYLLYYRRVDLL
Procedure, shortened: as §1

USP15 = target: T6, USP15 (UniProt Q9Y4E8)
T6 sequence (whole entry): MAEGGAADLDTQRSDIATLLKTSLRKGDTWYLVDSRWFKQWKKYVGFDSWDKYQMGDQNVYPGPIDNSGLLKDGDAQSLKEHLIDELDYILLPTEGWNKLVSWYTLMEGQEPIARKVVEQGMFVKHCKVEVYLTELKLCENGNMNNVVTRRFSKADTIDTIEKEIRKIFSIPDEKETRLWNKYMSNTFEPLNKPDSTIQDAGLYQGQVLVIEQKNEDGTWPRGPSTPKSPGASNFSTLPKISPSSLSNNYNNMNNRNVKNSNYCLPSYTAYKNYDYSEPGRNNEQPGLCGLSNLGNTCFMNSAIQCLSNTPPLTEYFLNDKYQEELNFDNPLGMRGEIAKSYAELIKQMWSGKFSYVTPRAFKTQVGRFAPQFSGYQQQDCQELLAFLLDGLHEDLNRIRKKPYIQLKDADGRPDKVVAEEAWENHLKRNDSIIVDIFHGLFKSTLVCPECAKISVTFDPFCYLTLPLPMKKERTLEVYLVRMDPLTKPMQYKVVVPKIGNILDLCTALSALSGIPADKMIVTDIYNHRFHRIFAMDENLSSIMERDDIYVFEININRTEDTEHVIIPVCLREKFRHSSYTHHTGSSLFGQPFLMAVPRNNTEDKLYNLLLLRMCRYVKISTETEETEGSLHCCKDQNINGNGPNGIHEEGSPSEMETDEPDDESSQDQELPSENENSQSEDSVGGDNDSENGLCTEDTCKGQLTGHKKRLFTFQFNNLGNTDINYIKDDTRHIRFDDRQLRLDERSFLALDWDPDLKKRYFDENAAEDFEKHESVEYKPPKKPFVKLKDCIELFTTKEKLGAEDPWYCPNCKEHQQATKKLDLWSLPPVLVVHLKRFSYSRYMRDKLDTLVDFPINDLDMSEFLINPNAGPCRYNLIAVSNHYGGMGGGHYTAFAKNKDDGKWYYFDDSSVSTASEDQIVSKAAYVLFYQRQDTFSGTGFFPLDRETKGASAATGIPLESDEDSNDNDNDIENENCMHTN
Procedure, shortened: as §1

USP16 = USP16 (UniProt Q9Y5T5)
Chain of USP16 (Q9Y5T5 whole entry, looked up): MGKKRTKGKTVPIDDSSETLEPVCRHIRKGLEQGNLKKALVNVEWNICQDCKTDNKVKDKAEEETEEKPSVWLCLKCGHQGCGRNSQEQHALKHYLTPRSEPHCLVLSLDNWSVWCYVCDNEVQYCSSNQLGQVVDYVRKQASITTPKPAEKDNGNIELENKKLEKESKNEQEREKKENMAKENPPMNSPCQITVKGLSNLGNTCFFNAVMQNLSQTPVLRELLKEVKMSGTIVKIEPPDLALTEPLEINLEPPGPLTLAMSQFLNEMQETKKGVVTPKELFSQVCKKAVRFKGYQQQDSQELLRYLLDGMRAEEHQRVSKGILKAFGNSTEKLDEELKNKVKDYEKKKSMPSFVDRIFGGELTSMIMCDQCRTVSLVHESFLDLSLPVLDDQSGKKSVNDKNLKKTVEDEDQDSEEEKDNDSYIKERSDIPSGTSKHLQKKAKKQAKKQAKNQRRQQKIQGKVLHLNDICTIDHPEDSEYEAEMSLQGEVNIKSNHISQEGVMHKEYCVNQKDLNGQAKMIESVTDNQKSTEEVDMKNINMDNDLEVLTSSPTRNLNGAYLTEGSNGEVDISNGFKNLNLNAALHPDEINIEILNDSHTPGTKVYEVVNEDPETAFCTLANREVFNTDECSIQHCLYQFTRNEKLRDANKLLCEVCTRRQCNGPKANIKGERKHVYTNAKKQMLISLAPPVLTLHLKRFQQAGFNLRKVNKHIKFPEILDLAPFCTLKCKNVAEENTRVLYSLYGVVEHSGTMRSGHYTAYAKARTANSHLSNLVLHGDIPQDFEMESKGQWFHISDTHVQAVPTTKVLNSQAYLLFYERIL
Procedure, shortened: as §1

Measured: log2 ratio of Biotin-Ahx-Ub-VS probe labelling

Cc1ccc(CC(NC(=O)CCl)c2ccccn2)cc1.Cl (stereo not given)
inactive: OTUD6B 0.0158 | OTUD7B -0.295 | PRPF8 0.0556 | PSMD7 -0.125 | UCHL1 -0.621 | UCHL3 0.459 | UCHL5 0.179 | USP10 -0.00276 | USP15 0.0178 | USP16 0.0921
